Activity calls are given as the source filed them.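 Rule for the calls, unless noted: active = inhibition of the reporter signal at or above 50%; inactive = inhibition below 50%.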
How the values were obtained:
[1] = inhibitors of TNFa-induced NFkB p65 translocation, primary screen, imaging, HUVEC, MLSMR starter and 10KST1 sets (AID 438;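 active = inhibition above 20% together with a positive visual image hit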;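 note: compound added about 3h40 before a 20 min TNFalpha stimulation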;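 for inhibition: signal is the nuclear over cytoplasmic p65 intensity ratio per well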); details: HUVEC TNFa-induced p65 nuclear translocation; cell count: measured here: nuclei count (cytotoxicity indicator), at 2.08 µM; inhibition: at 2 µM, stronger effect = higher value, 0% TNFa-plus-vehicle, 100% no-TNFa wells
[2] = reduction of polyQ htt aggregates in cells – imaging, exon1htt(103Q)mCFP cells, high-content imaging, primary screen (AID 483;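 active = visual image review flags a hit and inhibition of aggregation exceeds 20%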;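 note: compound exposure lasted 3 days before fixation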;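 for nuclei count: percent of the per-plate median nuclei count of sample wells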); details: exon1htt(103Q)mCFP cell line, aggregate imaging, at 2 µM; inhibition of aggregation: stronger effect = higher value; nuclei count: measured here: cell count, toxicity
[3] = endothelial E-selectin expression blockers – imaging, HUVEC, immunofluorescence, MLSMR starter and 10KST1 sets, primary screen (AID 487;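 active = visually confirmed hit in the image check and inhibition above 20%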;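 for inhibition: signal is fraction of cell area covered by stained E-selectin grains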;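 for nuclei count: 100% = median nuclei count of all wells on the same plate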); details: HUVEC TNFalpha-induced E-selectin immunofluorescence imaging, at 2 µM; inhibition: stronger effect = higher value; nuclei count: measured here: cell number, toxicity
[4] = target: Voltage-gated potassium channel subunit beta-2 (Rattus norvegicus) (UniProt P62483); test: inhibitors of rat Kvbeta2 reductase activity – biochemical, NADPH fluorescence, primary screen (AID 622;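 active = fluorescence slope higher than the sample average by over 3 SD, cut at about -0.22 in these data, passing the limit was not always enough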;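 note: slope of raw intensity against log time taken from 70 to 1610 s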); details: recombinant KvBeta, 4-cyanobenzaldehyde reduction, at 10 µM, stronger effect = higher value
[5] = target: Voltage-gated potassium channel subunit beta-2 (Rattus norvegicus) (UniProt P62483); test: enhancers of rat Kvbeta2 NADPH turnover – biochemical, NADPH fluorescence, primary screen (AID 623;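 active = NADPH fluorescence slope more negative than the mean of all samples by about 3 SD, 99.7% confidence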;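 note: fluorescence intensity change per second fitted from 20 to 320 s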); details: Recombinant KvBeta, NADPH fluorescence decrease slope, 10 min; at 10 µM; stronger effect = lower value
[6] = target: Alpha-2C adrenergic receptor (Homo sapiens) (UniProt P18825); test: compounds altering alpha2C-coupled GIRK flux – cell-based, HEK293 alpha2C/GIRK1/2, thallium flux, primary screen (AID 624;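 active = fluorescence slope after compound addition differing from the mean of all screened samples at 99.7% confidence, in either direction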;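 note: slope of fluorescence ratio to pre-addition baseline per second over 15 to 24 s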); details: thallium flux BTC fluorescence, at 10 µM, actives lie on both sides
[7] = blockers of RIG-like receptor reporter activation – cell-based, Sendai virus stimulus, luciferase, 10K MLSCN set, TLR/RLR signaling modifier project, primary screen (AID 602276;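 active = inhibition at or above 50% at 10 µM; inactive = inhibition below 50%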;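 note: firefly luciferase from ISG56 promoter only with Renilla not read in this screen; 0% = Sendai virus plus DMSO and 100% = medium plus DMSO without virus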); details: HEK293 RL24 IRF3 luciferase reporter, at 10 µM, stronger effect = higher value
[8] = TLR3 IRF3 reporter activation blockers – cell-based, poly I:C stimulus, luciferase, 10K MLSCN set, primary screen (AID 602277); details: HEK293-TLR3 RL24 IRF3 luciferase reporter, at 10 µM, stronger effect = higher value

Sequence of Voltage-gated potassium channel subunit beta-2 (Rattus norvegicus) (P62483 whole entry, looked up): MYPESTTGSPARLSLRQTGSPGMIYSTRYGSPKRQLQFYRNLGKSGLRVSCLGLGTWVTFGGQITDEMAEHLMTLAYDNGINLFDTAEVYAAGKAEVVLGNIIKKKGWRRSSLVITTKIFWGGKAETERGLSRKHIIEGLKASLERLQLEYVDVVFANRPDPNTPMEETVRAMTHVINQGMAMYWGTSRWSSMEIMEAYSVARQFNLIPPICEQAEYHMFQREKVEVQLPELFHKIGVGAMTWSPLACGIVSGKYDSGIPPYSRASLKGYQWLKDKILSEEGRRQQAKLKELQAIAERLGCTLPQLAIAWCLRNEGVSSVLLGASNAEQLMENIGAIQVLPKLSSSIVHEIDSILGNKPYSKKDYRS
Sequence of Alpha-2C adrenergic receptor (Homo sapiens) (P18825 whole entry, looked up): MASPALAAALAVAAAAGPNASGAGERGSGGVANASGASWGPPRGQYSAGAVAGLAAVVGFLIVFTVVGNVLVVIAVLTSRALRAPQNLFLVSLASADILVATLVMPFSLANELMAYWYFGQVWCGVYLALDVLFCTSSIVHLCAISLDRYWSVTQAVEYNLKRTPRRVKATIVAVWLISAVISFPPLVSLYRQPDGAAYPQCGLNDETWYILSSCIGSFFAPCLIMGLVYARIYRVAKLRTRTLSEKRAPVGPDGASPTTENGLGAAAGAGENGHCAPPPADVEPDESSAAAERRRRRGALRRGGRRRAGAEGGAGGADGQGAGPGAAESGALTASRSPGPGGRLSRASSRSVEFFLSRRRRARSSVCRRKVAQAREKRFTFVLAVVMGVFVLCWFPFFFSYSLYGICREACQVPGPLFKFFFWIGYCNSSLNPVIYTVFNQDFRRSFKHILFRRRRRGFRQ

SMILES	cell count [1]	inhibition [1]	inhibition of aggregation [2]	nuclei count [2]	inhibition [3]	nuclei count [3]	fluorescence slope [4]	NADPH fluorescence slope [5]	slope [6]	inhibition [7]	inhibition [8]
CCC1(CC)C(=O)N(C)C(=O)NC1=NCc1ccccc1	512	-4.7% (inactive)	-9.9% (inactive)	107%	24.4% (inactive)	96.9%	-0.334 (inactive)	2e-05 (inactive)	0.0048 (inactive)	18.2% (inactive)	12.1% (inactive)
COCc1nnc(NC(=O)c2ccc(NC(C)=O)cc2)s1	684	-12.6% (inactive)	-4.2% (inactive)	95.9%	-22% (inactive)	93.1%	-0.527 (inactive)	-3.7e-06 (inactive)	0.00454 (inactive)	-5.57% (inactive)	-14.7% (inactive)
Cc1noc(/C=C/N(C)C)c1S(=O)(=O)N1CCCC(C(=O)NC2CCCCC2)C1 (stereo not drawn)	625	11.7% (inactive)	7.9% (inactive)	93.6%	34.5% (inactive)	62.5%	-0.566 (inactive)	1.6e-05 (inactive)	0.0069 (inactive)	16.1% (inactive)	14.8% (inactive)
Cc1cc(C)n(CC(=O)NC2CCCCC2)n1	406	-0.6% (inactive)	-4.9% (inactive)	105%	-225% (inactive)	114%	-0.468 (inactive)	-1.5e-06 (inactive)	0.00622 (inactive)	14.7% (inactive)	18% (inactive)
CCOC(=O)c1sc2nc(SCC#N)n(CCCN3CCCC3=O)c(=O)c2c1C	399	3.4% (inactive)	-11.9% (inactive)	89.9%	49% (inactive)	96.1%	-0.461 (inactive)	-6.7e-05 (inactive)	0.00586 (inactive)	4.69% (inactive)	-8.03% (inactive)
CCOc1ccc(S(=O)(=O)Nc2cccc(Cl)c2)cc1	376	-2.9% (inactive)	-0.3% (inactive)	78.4%	-10.2% (inactive)	81.5%	-0.627 (inactive)	-2.5e-05 (inactive)	0.00349 (inactive)	38.8% (inactive)	34.1% (inactive)
CCCCSc1nc(CCC)cc(=O)[nH]1	383	-0.3% (inactive)	-4% (inactive)	98.2%	3.8% (inactive)	116%	-0.34 (inactive)	5.5e-06 (inactive)	0.00636 (inactive)	5.02% (inactive)	2.79% (inactive)
O=C(Oc1ccc2c(c1)CCC2)N1CCOCC1	360	5.5% (inactive)	6.4% (inactive)	88.2%	21.8% (inactive)	81.4%	-0.393 (inactive)	8.5e-06 (inactive)	0.00612 (inactive)	-63.8% (inactive)	-185% (inactive)
Cc1ccccc1Cn1c(=O)c2c(nc3n2CCCN3Cc2ccccc2)n(C)c1=O	348	7.4% (inactive)	7.4% (inactive)	97.8%	-25.1% (inactive)	120%	-0.478 (inactive)	-7.4e-06 (inactive)	0.00418 (inactive)	22.9% (inactive)	19.5% (inactive)
COc1ccc(S(=O)(=O)Cc2ccc(C(=O)N3CCN(Cc4ccccc4)CC3)o2)cc1	583	-4.8% (inactive)	21.6% (inactive)	98.6%	-37.7% (inactive)	121%	-0.588 (inactive)	-1.9e-05 (inactive)	0.0068 (inactive)	-3.69% (inactive)	28.9% (inactive)
COc1ccc(NC(=O)CSc2nc3c(c(=O)n2-c2ccc(F)cc2)SCC3)c(OC)c1	339	0.6% (inactive)	-14.2% (inactive)	109%	-407% (inactive)	114%	-0.474 (inactive)	-1.7e-05 (inactive)	0.00491 (inactive)	19.4% (inactive)	26.7% (inactive)
CCC(OC(=O)c1cccs1)C(=O)NCc1ccco1 (stereo not drawn)	404	5.2% (inactive)	10.4% (inactive)	90.1%	-72.5% (inactive)	118%	-0.44 (inactive)	-0.000112 (inactive)	0.00455 (inactive)	16.1% (inactive)	25% (inactive)
COc1ccc(CC(=O)OCn2nnc3ccccc3c2=O)cc1	423	-7% (inactive)	-25.9% (inactive)	120%	-7.5% (inactive)	115%	-0.416 (inactive)	-4.2e-05 (inactive)	0.00601 (inactive)	12% (inactive)	16.4% (inactive)
O=C(OCN1C(=O)c2ccccc2C1=O)c1ccc2c(=O)n3c(nc2c1)CCC3	380	-26.1% (inactive)	29.8% (inactive)	79.3%	74.4% (inactive)	96.4%	-0.581 (inactive)	-6.9e-05 (inactive)	0.00527 (inactive)	5.92% (inactive)	16.5% (inactive)
COc1ccc(S(=O)(=O)N(C)CC(=O)N2CCCCC2)cc1Cl	173	-15.7% (inactive)	4.2% (inactive)	94.8%	-2.3% (inactive)	87%	-0.492 (inactive)	-2.5e-05 (inactive)	0.00667 (inactive)	13.8% (inactive)	15% (inactive)
Cc1cc(Cl)ccc1NC(=O)CSc1nnc(Cc2cccs2)n1Cc1ccco1	270	-4.3% (inactive)	27.5% (inactive)	74.6%	-32.8% (inactive)	102%	-0.494 (inactive)	-5e-05 (inactive)	0.00645 (inactive)	17.4% (inactive)	32.2% (inactive)
CN(CC(=O)Nc1ccc(F)c(Cl)c1)S(=O)(=O)c1cccc2nsnc12	615	-19.8% (inactive)	5.8% (inactive)	64.7%	-18.3% (inactive)	108%	-0.34 (inactive)	-3.5e-05 (inactive)	0.00478 (inactive)	-14.7% (inactive)	98.7% (active)
CCOC(=O)c1cccc(NC(=O)CSc2nc3cccnc3n2C)c1	782	-8.4% (inactive)	0.7% (inactive)	111%	-14.2% (inactive)	105%	-0.526 (inactive)	4.1e-06 (inactive)	0.00563 (inactive)	-4.22% (inactive)	-23.7% (inactive)
CCN1C(=O)/C(=C2\C=Cc3ccccc3N2CC)OC1=S	695	-8% (inactive)	0.5% (inactive)	8.3%	16.6% (inactive)	107%	-0.334 (inactive)	-4.6e-05 (inactive)	0.00379 (inactive)	4% (inactive)	-8.93% (inactive)
CCN(CCCNC(=O)C1CCCN(S(=O)(=O)c2cnc[nH]2)C1)c1ccccc1 (stereo not drawn)	611	21.8% (inactive)	-4.7% (inactive)	100%	-91.6% (inactive)	142%	-0.507 (inactive)	-2.4e-05 (inactive)	0.00623 (inactive)	5.83% (inactive)	7.07% (inactive)
O=S1(=O)C=C(Sc2nnc(-c3ccccc3)o2)c2ccccc21	237	7.4% (inactive)	0.8% (inactive)	93.4%	-55.3% (inactive)	109%	-0.479 (inactive)	-5.2e-05 (inactive)	0.00503 (inactive)	12.3% (inactive)	66.1% (active)
CC1=C(C(=O)Nc2ccccc2C)C(c2ccc(C)o2)N2C(=O)CSC2=N1 (stereo not drawn)	642	-16.7% (inactive)	0% (inactive)	106%	-5.9% (inactive)	95.6%	-0.44 (inactive)	-1.8e-05 (inactive)	0.00436 (inactive)	16.5% (inactive)	21.5% (inactive)
C=CCSc1nnc(-c2cccnc2)o1	566	8.2% (inactive)	13.3% (inactive)	94.4%	19.1% (inactive)	78.2%	-0.539 (inactive)	-5.1e-05 (inactive)	0.00706 (inactive)	1.31% (inactive)	-8.9% (inactive)
CN1CCc2c(sc3c2C(=O)NC(c2cccc(OC(=O)c4cccs4)c2)N3)C1 (stereo not drawn)	497	-2.5% (inactive)	-4.1% (inactive)	101%	-21.9% (inactive)	108%	-0.422 (inactive)	-4.2e-05 (inactive)	0.00392 (inactive)	-5.69% (inactive)	10.3% (inactive)
COc1cc(C2C(C#N)=C(N)OC3=C2C(=O)CC(C)(C)C3)ccc1OC(=O)N1CCOCC1 (stereo not drawn)	482	-36.6% (inactive)	13.8% (inactive)	86.6%	-75% (inactive)	112%	-0.511 (inactive)	1.1e-05 (inactive)	0.00692 (inactive)	-15.1% (inactive)	11.1% (inactive)
CCN(CC(=O)O)S(=O)(=O)c1cc(Cl)ccc1Cl	353	5.6% (inactive)	10.8% (inactive)	97.3%	-33.4% (inactive)	75.2%	-0.416 (inactive)	-2.7e-05 (inactive)	0.00473 (inactive)	-0.0466% (inactive)	-0.284% (inactive)
CCn1c(SCC(=O)Nc2ccccc2F)nc2c(c1=O)SC(C)C2 (stereo not drawn)	339	-2.2% (inactive)	-3.7% (inactive)	104%	-2% (inactive)	117%	-0.554 (inactive)	-3.3e-06 (inactive)	0.00612 (inactive)	3.68% (inactive)	8.8% (inactive)
O=C(Nc1cccc2ncccc12)c1ccc2c(c1)OCCO2	586	2.2% (inactive)	11.1% (inactive)	101%	-8.1% (inactive)	81.2%	-0.46 (inactive)	-4.6e-05 (inactive)	0.00308 (inactive)	-12.7% (inactive)	-8.56% (inactive)

— PubChem BioAssay
